Measured values taken from PubChem BioAssay (NCI).
Several values for one entry are separate records, joined by “and”; a condition that tells them apart may be missing. Equal values may be shown once. Compounds without any hit were thinned out: in the full panel of roughly 83,000, 20% have a hit.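 In brief: 96-well plates, 48 h treatment, single concentration, percent growth endpoint.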 Activity calls are given as the source filed them. Rule for the calls: active = growth percent below 10; inactive = the rest.

Columns and labels:
Assay in all cases: NCI-60 one-dose screen, 48 h (100 = growth as untreated, 0 = no growth, -100 = all killed)
Conditions in all cases: 10 µM
NCI-H23 lung = test system: NCI-H23 lung
NCI-H226 lung = test system: NCI-H226 lung
NCI-H322M lung = test system: NCI-H322M lung
HOP-62 NSCLC = test system: HOP-62 NSCLC
NCI-H460 lung = test system: NCI-H460 lung
NCI-H522 lung = test system: NCI-H522 lung
A549/ATCC NSCLC = test system: A549/ATCC NSCLC
786-0 renal = test system: 786-0 renal
COLO 205 colon = test system: COLO 205 colon
DU-145 prostate = test system: DU-145 prostate
K-562 leukemia = test system: K-562 leukemia
MALME-3M melanoma = test system: MALME-3M melanoma
MDA-MB-231 breast = test system: MDA-MB-231 breast
RXF 393 renal = test system: RXF 393 renal
SF-268 CNS = test system: SF-268 CNS
SF-295 CNS = test system: SF-295 CNS
SF-539 CNS = test system: SF-539 CNS
UACC-257 melanoma = test system: UACC-257 melanoma
M14 melanoma = test system: M14 melanoma
HOP-92 NSCLC = test system: HOP-92 NSCLC

Measured: growth

COc1ccccc1/C=C/[N+](=O)[O-]
active: RXF 393 renal 1.37%
inactive: NCI-H23 lung 74.9% | NCI-H226 lung 96.1% | NCI-H322M lung 102% | HOP-62 NSCLC 97.1% | NCI-H460 lung 74.4% | NCI-H522 lung 62.6% | A549/ATCC NSCLC 75.5% | 786-0 renal 93.1% | COLO 205 colon 79.3% | DU-145 prostate 48.2% | K-562 leukemia 33.8% | MALME-3M melanoma 97.5% | MDA-MB-231 breast 73% | SF-268 CNS 76.1% | SF-295 CNS 93.9% | SF-539 CNS 64% | UACC-257 melanoma 71.8% | M14 melanoma 59.8%

CC(Cc1ccc2c(c1)OCO2)NN (configuration not stated)
inactive: NCI-H23 lung 90.5% | NCI-H226 lung 87.1% | NCI-H322M lung 99.5% | HOP-62 NSCLC 73.9% | NCI-H460 lung 105% | HOP-92 NSCLC 76.6% | NCI-H522 lung 84% | A549/ATCC NSCLC 82.8% | 786-0 renal 88.2% | COLO 205 colon 99% | DU-145 prostate 113% | K-562 leukemia 82% | MALME-3M melanoma 97.2% | MDA-MB-231 breast 104% | RXF 393 renal 111% | SF-268 CNS 100% | SF-295 CNS 91% | SF-539 CNS 91.9% | M14 melanoma 96.7%

S=C=NCCc1ccccc1
inactive: NCI-H23 lung 20% | NCI-H226 lung 85.8% | NCI-H322M lung 110% | HOP-62 NSCLC 85.2% | NCI-H460 lung 58.5% | HOP-92 NSCLC 56.5% | NCI-H522 lung 44.1% | A549/ATCC NSCLC 61.7% | 786-0 renal 71.5% | DU-145 prostate 44.5% | K-562 leukemia 20.4% | MALME-3M melanoma 88.7% | MDA-MB-231 breast 38.4% | RXF 393 renal 31.5% | SF-268 CNS 58.2% | SF-295 CNS 115% | SF-539 CNS 29.1% | UACC-257 melanoma 88.5%

C/C(=C\c1ccc(Cl)c(Cl)c1)[N+](=O)[O-]
-26.3% (active) and 101% (inactive): MDA-MB-231 breast
inactive: NCI-H23 lung 44.6% and 94.8% | NCI-H226 lung 98.1% | NCI-H322M lung 94.6% and 100% | HOP-62 NSCLC 86.9% | NCI-H460 lung 55.6% and 105% | A549/ATCC NSCLC 74.3% and 76.6% | 786-0 renal 45.8% and 94.9% | SF-295 CNS 94.5% | SF-539 CNS 96.3% and 100%
-29.8% (active) and 89.5% (inactive): HOP-92 NSCLC
-91.7% (active) and 100% (inactive): RXF 393 renal
-86.8% (active) and 95% (inactive): M14 melanoma
0.843% (active) and 78.6% (inactive): K-562 leukemia
-19.1% (active) and 102% (inactive): SF-268 CNS
-87.3% (active) and 82.6% (inactive): NCI-H522 lung
8.46% (active) and 104% (inactive): DU-145 prostate
-55.4% (active) and 105% (inactive): MALME-3M melanoma
active: UACC-257 melanoma -88.8%

CS(=N)(=O)CCC(N)C(=O)O (configuration not stated)
inactive: NCI-H23 lung 95.2% | NCI-H226 lung 101% | NCI-H322M lung 108% | HOP-62 NSCLC 98.3% | NCI-H460 lung 112% | HOP-92 NSCLC 106% | NCI-H522 lung 96.9% | A549/ATCC NSCLC 97.8% | 786-0 renal 102% | DU-145 prostate 122% | K-562 leukemia 97.2% | MALME-3M melanoma 103% | MDA-MB-231 breast 109% | SF-268 CNS 119% | SF-295 CNS 97.1% | SF-539 CNS 109% | UACC-257 melanoma 105% | M14 melanoma 108%

COc1cc2c(cc1OC)C13CCN4CC5=CCOC6CC(=O)N2C1C6C5CC43 (configuration not stated)
inactive: NCI-H23 lung 90% and 100% | NCI-H226 lung 95.9% and 95.7% | NCI-H322M lung 118% and 144% | HOP-62 NSCLC 120% and 102% | NCI-H460 lung 120% and 83.2% | HOP-92 NSCLC 87.4% | NCI-H522 lung 105% and 99.1% | A549/ATCC NSCLC 99.4% | 786-0 renal 112% and 99.6% | DU-145 prostate 123% and 116% | K-562 leukemia 124% and 74.9% | MALME-3M melanoma 126% and 103% | MDA-MB-231 breast 111% and 87.4% | RXF 393 renal 127% | SF-268 CNS 103% | SF-295 CNS 105% and 134% | SF-539 CNS 96.8% and 80.2% | UACC-257 melanoma 104% | M14 melanoma 107% and 108%

C#CC1(O)CCC(C(C)(C)C)CC1 (configuration not stated)
inactive: NCI-H23 lung 105% | NCI-H226 lung 111% | NCI-H322M lung 110% | HOP-62 NSCLC 115% | NCI-H460 lung 112% | HOP-92 NSCLC 87.9% | NCI-H522 lung 122% | A549/ATCC NSCLC 94.2% | 786-0 renal 107% | DU-145 prostate 114% | K-562 leukemia 121% | MALME-3M melanoma 115% | MDA-MB-231 breast 119% | RXF 393 renal 115% | SF-268 CNS 103% | SF-295 CNS 97.7% | SF-539 CNS 102% | UACC-257 melanoma 97% | M14 melanoma 108%

NC(=O)c1cc([N+](=O)[O-])c(Cl)c([N+](=O)[O-])c1Cl
active: HOP-92 NSCLC -52.2% | NCI-H522 lung -82.4% | K-562 leukemia 8.14% | MALME-3M melanoma -51.5% | MDA-MB-231 breast 1.49% | RXF 393 renal -89.6% | SF-539 CNS 5% | UACC-257 melanoma -29.2% | M14 melanoma -21.9%
inactive: NCI-H23 lung 25.6% | NCI-H226 lung 59.7% | NCI-H322M lung 98.3% | HOP-62 NSCLC 35.9% | NCI-H460 lung 72.2% | A549/ATCC NSCLC 89.6% | 786-0 renal 13.2% | SF-295 CNS 95.5%

COC1CC2C=C(C)/C=C/C=C/C(=O)NC(c3ccccc3)C/C=C/CCC(O)CC(=O)C2=C1O (configuration not stated)
active: NCI-H23 lung -73.5% | NCI-H226 lung -61.6% | NCI-H322M lung -92.8% | HOP-62 NSCLC -91.6% | NCI-H460 lung -73.3% | HOP-92 NSCLC -86.6% | A549/ATCC NSCLC -82.7% | 786-0 renal -94.3% | DU-145 prostate -85.6% | K-562 leukemia -52.2% | MALME-3M melanoma -84.5% | MDA-MB-231 breast -74.8% | RXF 393 renal -90.6% | SF-268 CNS -78.3% | SF-295 CNS -89.3% | SF-539 CNS -99.4% | M14 melanoma -95.7%

O=[N+]([O-])c1ccc(Br)c([N+](=O)[O-])c1
inactive: NCI-H23 lung 108% | NCI-H226 lung 101% | NCI-H322M lung 115% | HOP-62 NSCLC 115% | NCI-H460 lung 94.8% | HOP-92 NSCLC 109% | A549/ATCC NSCLC 104% | 786-0 renal 108% | DU-145 prostate 93.4% | K-562 leukemia 34.6% | MALME-3M melanoma 68.6% | MDA-MB-231 breast 88.9% | RXF 393 renal 102% | SF-268 CNS 96.8% | SF-295 CNS 108% | SF-539 CNS 98.7% | UACC-257 melanoma 74.3% | M14 melanoma 79.9%
active: NCI-H522 lung -28.5%

O=[P+](O)c1ccccc1
inactive: NCI-H23 lung 107% | NCI-H226 lung 107% | NCI-H322M lung 149% | HOP-62 NSCLC 93.9% | NCI-H460 lung 106% | HOP-92 NSCLC 101% | A549/ATCC NSCLC 107% | DU-145 prostate 121% | K-562 leukemia 103% | MALME-3M melanoma 119% | MDA-MB-231 breast 112% | RXF 393 renal 115% | SF-268 CNS 103% | SF-295 CNS 109% | SF-539 CNS 104% | UACC-257 melanoma 101% | M14 melanoma 100%

Cc1ccc(C(=O)C2C(c3ccccc3)N2C2CCCCC2)cc1 (configuration not stated)
inactive: NCI-H23 lung 102% and 88.4% | NCI-H226 lung 100% and 94.7% | NCI-H322M lung 107% | HOP-62 NSCLC 112% and 101% | NCI-H460 lung 98.6% and 92% | HOP-92 NSCLC 78.1% | NCI-H522 lung 90.5% and 75.5% | A549/ATCC NSCLC 99.9% and 105% | 786-0 renal 101% and 97.6% | DU-145 prostate 105% and 111% | K-562 leukemia 87.3% and 83% | MALME-3M melanoma 98.1% and 97.9% | MDA-MB-231 breast 117% and 112% | RXF 393 renal 111% and 96.8% | SF-268 CNS 111% and 102% | SF-295 CNS 106% | SF-539 CNS 99.9% and 103% | UACC-257 melanoma 89.9% and 98.6% | M14 melanoma 93.8% and 92.2%

Cc1cc(C(C)(C)c2ccc(O)c(C)c2)ccc1O
inactive: NCI-H23 lung 97.4% | NCI-H226 lung 107% | NCI-H322M lung 93.4% | HOP-62 NSCLC 97.4% | NCI-H460 lung 110% | HOP-92 NSCLC 110% | NCI-H522 lung 83.8% | A549/ATCC NSCLC 75.7% | 786-0 renal 102% | DU-145 prostate 107% | K-562 leukemia 80.8% | MALME-3M melanoma 88.4% | MDA-MB-231 breast 80.5% | RXF 393 renal 93.5% | SF-268 CNS 90.3% | SF-295 CNS 104% | SF-539 CNS 92.2% | UACC-257 melanoma 81.7% | M14 melanoma 106%

Cn1c(O)c(N=O)c(=O)n(C)c1=O
inactive: NCI-H23 lung 94.4% and 95.1% | NCI-H226 lung 93.3% and 103% | NCI-H322M lung 97.1% and 101% | HOP-62 NSCLC 101% and 90.9% | NCI-H460 lung 110% and 102% | HOP-92 NSCLC 101% and 85.9% | NCI-H522 lung 91% and 74.7% | A549/ATCC NSCLC 107% and 98.1% | 786-0 renal 104% and 93.3% | DU-145 prostate 98.1% and 106% | K-562 leukemia 94.1% and 95.2% | MALME-3M melanoma 99.1% and 107% | MDA-MB-231 breast 107% and 101% | RXF 393 renal 107% and 115% | SF-268 CNS 92.8% and 97.5% | SF-295 CNS 102% and 93.7% | SF-539 CNS 102% and 90.7% | UACC-257 melanoma 99.3% and 95.7% | M14 melanoma 111% and 102%

COc1ccccc1[As]=[As]c1ccccc1OC (configuration not stated)
active: NCI-H23 lung -86.8% | NCI-H226 lung -93.5% | NCI-H322M lung -80.8% | HOP-62 NSCLC -94.8% | NCI-H460 lung -42.6% | HOP-92 NSCLC -85.1% | NCI-H522 lung -80.6% | A549/ATCC NSCLC -88.1% | 786-0 renal -94.7% | DU-145 prostate -89.9% | K-562 leukemia 8.02% | MALME-3M melanoma -72.8% | MDA-MB-231 breast -83.2% | RXF 393 renal -99.5% | SF-268 CNS -82.9% | SF-295 CNS -86.4% | SF-539 CNS -91.4% | UACC-257 melanoma -95.5% | M14 melanoma -81.4%
